In the library only some 3.5% were active in any assay of this set; here they are far more common.
mHTT CaM bind = disrupts binding of mutant huntingtin to calmodulin; P42858; AlphaScreen His-mHTT/GST-CaM binding, luminescence; inhibition, % at 15 µM; 190,000 compounds, 3.6% hits;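 note: 0% = both proteins with DMSO and 100% = one protein alone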
Pf apPOL inh = Pf-apPOL DNA polymerase inhibition; inhibition, % at 10 µM; AID 1794808; 210,000 compounds, 0.25% hits; Recombinant Pf-apPOL, molecular beacon fluorescence, 1.5 h
The depositor's hits bear a star; i = inactive; . = not tested or not shown; + = active, no number; ! = a repeat was not active. Cut-off read from the data, not from the text of the source: active = inhibition above about 50%; inactive = the rest.

SMILES | mHTT CaM bind | Pf apPOL inh
Cc1ccc(-n2cnc3cc(C(=O)NC4CCCC4)ccc32)c(C)c1 | 11 | 34
Cc1ccc(NC(=O)c2csc(-c3ccc(C)n3C)n2)c(C)c1 | -5 | 1
Cn1nc(CNC(=O)c2cccs2)c2ccccc21 | -4 | -1
COc1cccc(CC(=O)N2CCCC2c2cccc(C)c2)c1 (stereo unspecified) | 10 | 11
CCCOc1nccnc1NC1CCN(S(=O)(=O)C2CC2)CC1 | 6 | -8
CC(=O)CC1c2cc(F)ccc2C=C(c2ccsc2)N1c1ccc(-c2cccnc2)cc1 (stereo unspecified) | 9 | 4
CCCC(C)C(=O)Nc1ccc(OCC)cc1 (stereo unspecified) | 100* | 4
COc1ccc(NS(=O)(=O)c2ccc(NS(=O)(=O)c3ccc(NC(C)=O)cc3)cc2)cc1 | 0 | -1
COc1ccc(C2=N/C(=C\C(C)=C\c3ccccc3)C(=O)O2)cc1OC | 21 | -4
Cc1cccc(NC(=O)c2cc3cc(Cl)cc(Cl)c3oc2=O)c1 | 1 | -4
Cn1nc(-c2nc(-c3ccccc3)no2)c2c1CCN(C(=O)Cc1ccc(F)cc1)C2 | 24 | -4
CCCCn1c(-c2ccc(S(=O)(=O)N3CCOCC3)cc2)csc1=Nc1ccccc1 | 12 | -5
Cc1ccc(S(=O)(=O)N2CCC(=O)N([C@H](COCc3cccc(C)c3)Cc3ccccc3)CC2)cc1 | 13 | -2
COc1ccc(/C=C2\C(=O)NC(=N)N2C)cc1OC | 10 | 2
CCNC(=O)c1cccc(-c2noc(C)n2)c1 | 1 | -4
OC[C@@H]1[C@@H](c2ccc(F)cc2)C(c2ccccc2)=NN1c1ccccc1 | 89* | -4
Fc1ccccc1CN1CCc2nc(N3CCN(c4ccccc4F)CC3)ncc2C1 | 8 | -2
COc1ccccc1NC(=O)c1cc2c(n1C)CCN(Cc1ccc(C)cc1)C2 | 25 | -4
O=C(Cc1cc(-c2cc3ccccc3o2)on1)NCCC1=CCCCC1 | -9 | 1
CCNC(=O)C1Cc2ccccc2N2CCN(c3ccccc3OC)CC12 (stereo unspecified) | 9 | 1
Cc1cc2nc(CN3CCN(c4cccc(Cl)c4)CC3)c(=O)[nH]c2cc1C | -7 | 0
Cc1cc(C)cc(N(CC(=O)Nc2ccc(F)c(Cl)c2)S(C)(=O)=O)c1 | 56* | -1
CS(=O)(=O)N1CCN(C(=O)C2COCC(=O)N2Cc2ccccc2)CC1 (stereo unspecified) | 4 | 1
O=C(c1ccco1)N1CCN(C2=NN=C(c3cccs3)CS2)CC1 | 96* | 50*
O=C(CSc1nc2ccccc2[nH]1)c1ccc(Cl)c(Cl)c1 | 51* | -4
SMILES | mHTT CaM bind | Pf apPOL inh
COc1ccc(-c2cc3nc(C)cc(Nc4ccc(C(N)=O)cc4)n3n2)cc1OC | 22 | 12
N=C1S/C(=C\c2ccc(-c3ccccc3C(=O)O)o2)C(=O)N1c1nccs1 | 74* | -5
COc1ccccc1C(=O)N1CCc2c(c(C(=O)NCc3ccccc3)nn2C)C1 | 36 | -5
COc1ccc(C)cc1NC(=O)C1CC(=O)N(CCc2c[nH]c3ccc(Cl)cc23)C1 (stereo unspecified) | 14 | -2
Cc1ccc(N2C(=O)C=C(Sc3ccc(C(C)(C)C)cc3)C2=O)cc1 | . | -5
O=c1c(-[n+]2ccccc2)cc2[nH]c3ccccc3c2n1-c1ccccc1 | 14 | -1
Cc1c(-c2ccc(Br)cc2)c(=O)oc2cc(O)ccc12 | -13 | -16
CCN1CCN(c2ncc3c(n2)CCN(Cc2ccc(Br)cc2)C3)CC1 | 76* | 2
CC(C)c1ccc(/C=C2\C(=O)Nc3ccc(F)cc32)cc1 | 100* | -8
O=C1N(c2ccccc2)C(c2ccccc2)N2CCCN12 (stereo unspecified) | 0 | 1
O=C(CCN1CCOCC1)c1cc2ccccc2o1 | 41 | -8
O=c1c2ccccc2c(-c2ccccc2)nn1-c1cc(N2CCCC2)ccc1[N+](=O)[O-] | 34 | 0
CCN1c2cc(C)ccc2-n2cccc2C12CCN(C(=O)Nc1cccc(C)c1)CC2 | 66* | 5
CN(C)c1ccc(C(=O)N2CCc3cn(C)c4cccc(c34)C2)cc1 | 1 | -4
COc1ccc(OCC(=O)Nc2cc(-c3nc4ncccc4o3)ccc2C)cc1 | 8 | -3
Cc1ccccc1-n1nc2c(c1NC(=O)c1ccc([N+](=O)[O-])cc1)CSC2 | 84* | 3
CCc1nc2cc(-c3noc(-c4cccc5[nH]ccc45)n3)ccc2o1 | -11 | -4
O=C(c1ccc(F)c(F)c1)N1CCc2nc(-c3ccc(F)cc3)ncc2C1 | 5 | -4
COc1cccc(N2COc3cc(C)c(Cl)c(C)c3C2)c1 | 98* | -4
Cc1ccnc(Nc2nc(-c3c(C)nc4ccccn34)cs2)c1 | 62* | -7
COC(CNC(=O)c1ccc(N2CCN(c3ccccn3)CC2)c([N+](=O)[O-])c1)OC | 9 | 2
CNC(=O)Nc1ccc(C2(C(=O)N3CCN(c4cccc(OC)c4)CC3)CCC2)cc1 | 15 | -4
Oc1ccc(Br)cc1-c1nc(Cl)c2ccccc2n1 | -1 | 0
O=C(CCCOc1ccccc1)N1CCN(c2cccc(Cl)c2)CC1 | 70* | -6
CC(=O)N(C)CC(=O)N1N=C(c2cccn2C)CC1c1ccc(Cl)cc1 (stereo unspecified) | 65* | 0
SMILES | mHTT CaM bind | Pf apPOL inh
O=C(c1cc(Cl)cc(Cl)c1)N1CCC(=O)N([C@H](COCc2ccccc2)Cc2ccccc2)CC1 | 92* | -3
CCN(CC)Cc1c(O)ccc2c1OC(=Cc1c[nH]c3ccccc13)C2=O | 72* | -31
CCc1onc(C)c1C1CCCN1Cc1ccc(O)cc1 (stereo unspecified) | -1 | 9
Cc1ccccc1C(=O)c1cn[nH]c1-c1ccccc1O | 2 | -11
CCCCCCN1C[C@H](n2cc(C3CC3)nn2)[C@@H](O)C[C@@H]1c1ccccc1 | 99* | 0
CCn1nc(C(=O)Nc2nc3c(OC)ccc(C)c3s2)cc1C | 2 | -2
Cc1noc(-c2nn(C)c3c2CN(S(=O)(=O)c2ccc(F)cc2)CC3)n1 | 13 | -3
COc1ccc(/C=C2\C(=O)Nc3ccc(Cl)cc32)cc1OC | 74* | -11
Nc1cc(NC(=O)c2cccc(C(=O)Nc3ccc(Cl)c(N)c3)c2)ccc1Cl | 15 | -1
C=CCc1cc(OC)ccc1OCC(O)CN1CCN(c2ccc(OC)cc2)CC1 (stereo unspecified) | 50*! | -3
O=C(c1ccc(F)cc1)N1CCCC2(CC(c3ccc(Cl)cc3)=CO2)C1 (stereo unspecified) | -5 | -4
CCCc1cc(C2CCCN2C(=O)c2ccco2)no1 (stereo unspecified) | 7 | -5
COc1ccccc1C(=O)N1CCCC(c2ccnc(Nc3ccccc3C)n2)C1 (stereo unspecified) | 52* | -5
O=C(Nc1ccc(C(F)(F)F)cc1[N+](=O)[O-])O[C@H]1[C@H](Cc2ccccc2)NS(=O)(=O)[C@H]2C[C@@H]3C=C[C@]12O3 | 65* | -5

High-throughput results deposited in PubChem by University of Kansas High Throughput Screening Laboratory.
